Measurements: PubChem BioAssay AID1460 (National Center for Advancing Translational Sciences (NCATS), 2008)
Screen size: about 270,000 compounds; about 5,800 (2.1%) were called active. A call without a number means that no potency is given here. Inconclusive results (about 16%) are left out. Calls come from the whole dose curve; as a rule, active = well fitted inhibition curve with a large enough effect; inconclusive = small, poorly fitted or top-dose-only effect; inactive = flat fitted curve, though single readings scatter. Many of the other results were omitted from the sample, so actives are more common in it than they were.
Note: nearly all actives have a fitted effect of over 55% in size.
Potency is the fitted concentration of half-maximal effect.

What follows are compounds tested against Microtubule-associated protein tau (Homo sapiens) (UniProt P10636) (assay: qHTS for Inhibitors of Tau Fibril Formation, Thioflavin T Binding). Details: recombinant tau K18 P301L (four-repeat tau fragment), heparin-induced fibrillization, ThT fluorescence; series mostly up to 57.4 µM.
Microtubule-associated protein tau (Homo sapiens), sequence (P10636 561-689 P618L limits assumed): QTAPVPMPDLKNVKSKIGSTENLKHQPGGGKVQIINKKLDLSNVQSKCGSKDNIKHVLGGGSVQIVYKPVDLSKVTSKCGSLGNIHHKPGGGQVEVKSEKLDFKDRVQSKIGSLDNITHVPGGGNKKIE
How it was run: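 Tau K18 P301L fragment (15 uM unlabeled plus 0.24 uM Alexa 594-labeled) in 100 mM sodium acetate pH 7 with compound, fibrillization induced by 20 uM heparin for 6 hr at 37 C. Thioflavin T (30 uM) added, fluorescence read after 1 hr (ex 450, em 510 nm).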
For `Nc1ccc(Nc2ccccc2)cc1`, the Potency was 15.8 µM (active). In the case of `COC(OC)c1ccnc(SCc2ccccc2Cl)n1`, the Potency is reported as “inactive”. In the case of `CCc1cccc(CC)c1NC(=O)Cn1c(=O)c(-c2cc(C)ccc2NC(C)=O)nc2ccccc21`, the Potency is reported as “inactive”. In the case of `O=[N+]([O-])c1c(NCCO)cc(Sc2nc3ccccc3s2)c2nonc12`, the Potency is reported as 12.6 µM (active). `Cc1ccc2cccc(NC(=O)c3ccc(OC(C)C)cc3)c2n1` was tested, and the Potency was “inactive”. In the case of `Cc1cc(NC(=O)c2ccc(-c3ccc(Cl)cc3)o2)cc(-c2nc3ncccc3o2)c1O`, the Potency is reported as “inactive”. `Cc1cc(/C=C2/C(=N)N3C(=NC2=O)SN=C3S(C)(=O)=O)c(C)n1-c1ccccc1` was tested, and the Potency was “inactive”. In the case of `Cc1nc(N2CCOCC2)nc2c1CCCC2`, the Potency is reported as “inactive”. With `Cc1ccc(NC(=O)C2CCN(S(=O)(=O)c3cc(-c4noc(C)n4)ccc3C)CC2)c(C)c1` the Potency was “inactive”. For `Cc1cccn2c(=O)c(C(=O)NC(C)c3ccccc3)cnc12` (configuration not stated), the Potency was “inactive”. For `CN1/C(=C\C(=O)c2oc3ccccc3c2N)C(C)(C)c2ccccc21`, the Potency was “inactive”. `Cc1noc(C)c1/C=N/Nc1ccc2ccccc2n1` was tested, and the Potency was “inactive”. In the case of `Cc1cc(C)c2sc(NC(=O)c3ccc(S(=O)(=O)N4CCCC4)cc3)nc2c1`, the Potency is reported as “inactive”. `Cc1ccc(-c2ccc(/C=C(\C#N)C(N)=S)o2)c([N+](=O)[O-])c1` was tested, and the Potency was 3.98 µM (active). With `COCCNC(=S)Nc1cc(S(=O)(=O)N2CCOCC2)ccc1N1CCCCC1` the Potency was 35.5 µM (active). With `Cc1ccc(CNC(=O)Cn2c(=O)ccc3cc(S(=O)(=O)N4CCCC4)ccc32)cc1` the Potency was “inactive”. `CCCCN(C)c1nnc(NC(=O)Nc2ccc(Br)c(C)c2)s1` was tested, and the Potency was “inactive”. For `Cc1cc(N2CCN(c3ccccc3)CC2)nc(N2CCOCC2)n1`, the Potency was “inactive”. For `Cc1cn(C)c(CC(=O)NCc2ccc(Cl)cc2)c1C(=O)O`, the Potency was “inactive”. `COc1ccccc1N=Cc1c(O)c2ccccc2oc1=O` was tested, and the Potency was “inactive”. `COC(=O)c1ccc2c(c1)N(CC(=O)Nc1ccc(C)c(C)c1)C(=O)c1ccccc1S2` was tested, and the Potency was “inactive”. `Cc1ccc(NC(=O)c2cc3cc(C)ccc3n2C)cc1` was tested, and the Potency was “inactive”. `CCc1ccc(S(=O)(=O)n2ccnc2)cc1` was tested, and the Potency was “inactive”. For `COc1ccc(Cl)cc1S(=O)(=O)N1CCC(c2ccncc2)CC1`, the Potency was “inactive”. For `COc1ccc(N2CCN(S(=O)(=O)c3ccc(-c4coc(C)n4)cc3)CC2)cc1`, the Potency was “inactive”. With `COc1ccc(-c2noc(-c3ccc(N4CCN(c5ccccc5)CC4)c([N+](=O)[O-])c3)n2)cc1OC` the Potency was “inactive”. `CCc1ccc(NC(=O)c2nn(-c3ccc(C)cc3)c(=O)n(C)c2=O)cc1` was tested, and the Potency was “inactive”. `Cn1cc(/C=C/c2nc3ccccc3c(=O)n2-c2cccc([N+](=O)[O-])c2)c2ccccc21` was tested, and the Potency was “inactive”. For `CCCOc1ccc(N2CC(C(=O)Nc3ccccn3)CC2=O)cc1` (configuration not stated), the Potency was “inactive”. With `CC(=O)N1C(=O)/C(=C2\SC(=S)N(NC(=O)c3ccc(O)cc3)C2=O)c2ccccc21` the Potency was 25.1 µM (active). With `Cc1ccc(CN2CCC(CNC(=O)c3cnn(-c4ccc(C)cc4)c3C3CCN(C(=O)OC(C)(C)C)CC3)CC2)cc1` the Potency was “inactive”. With `O=[N+]([O-])c1cc([N+](=O)[O-])c2cccnc2c1O` the Potency was 12.6 µM (active). In the case of `COCCOC(=O)c1sc(=S)n(CCOC)c1N`, the Potency is reported as 28.2 µM (active). `CCCCNC(=O)CSc1nc2cc3c(cc2c(=O)n1CCCCCC(=O)NCc1ccc2c(c1)OCO2)OCO3` was tested, and the Potency was “inactive”. For `CCOC(=O)c1ccc(-c2ccc(/C=C(\C#N)C(=O)Nc3ccc(OCC)cc3)o2)cc1`, the Potency was 1.41 µM (active). `COCCNC(=O)c1ccccc1NS(=O)(=O)c1ccc(C)c([N+](=O)[O-])c1` was tested, and the Potency was “inactive”. With `Cc1cccc(-n2c(C)cc(/C=N\NC(=O)c3cccs3)c2C)c1` the Potency was “inactive”. `CCN(CC)S(=O)(=O)c1ccc2c(c1)nc(CN(C)C(=O)Nc1ccc(Cl)cc1)n2C` was tested, and the Potency was “inactive”. For `O=C(/C=C/Nc1ccccc1OC(F)(F)F)C(F)(F)F`, the Potency was “inactive”. With `COC/C=C/C1=CC2=CC(=O)C(C)(OC(=O)CCC(=O)OC)C(=O)C2=CO1` (configuration not stated) the Potency was 15.8 µM (active). For `CCOc1ccc(CNC(=O)c2cc(-c3ccc(Cl)s3)nc3ccccc23)cc1`, the Potency was “inactive”. `O=C(CSC1=NCCS1)Nc1nc(-c2ccccc2)cs1` was tested, and the Potency was “inactive”. In the case of `CCOC(=O)N1CCc2c(sc3c2C(=O)NC(c2ccccc2F)N3)C1` (configuration not stated), the Potency is reported as “inactive”. For `O=C(Cn1cnc2c(oc3ccccc32)c1=O)Nc1ccc(OC(F)(F)F)cc1`, the Potency was “inactive”. In the case of `O=C(NCCCc1ccccc1)c1ccc2c(c1)sc1nc(-c3ccc(F)cc3)cn12`, the Potency is reported as “inactive”. With `O=C(Cn1c(-c2cccs2)cc2ccccc21)NCCc1ccc(Cl)cc1` the Potency was “inactive”. With `COc1ccccc1CSc1ncc(-c2ccc([N+](=O)[O-])cc2)[nH]1` the Potency was 14.1 µM (active). `CCCCOc1ccc(CN2C(=O)C(=O)c3cc(Br)cc(C)c32)cc1OC` was tested, and the Potency was 28.2 µM (active). `CC(C)(C)c1ccc(C(=O)NCC(c2ccco2)S(=O)(=O)c2ccc(F)cc2)cc1` (configuration not stated) was tested, and the Potency was “inactive”. In the case of `CCOC(=O)c1cc(-c2ccccc2)n(CCC(=O)Nc2ccccc2CC)c1C`, the Potency is reported as “inactive”. For `Cc1ccc2cccc(NC(=O)C(C)Oc3ccc(C)c(C)c3)c2n1` (configuration not stated), the Potency was “inactive”. With `O=C(c1ccccc1)c1ccc(OCC(O)CN2CCCC2)cc1` (configuration not stated) the Potency was “inactive”. In the case of `O=C(CSc1nc2ccc([N+](=O)[O-])cc2[nH]1)c1ccc(Cl)cc1`, the Potency is reported as “inactive”. With `Cc1ccc2nc(COc3cccc(NC(=O)Nc4ccc(C)c(Cl)c4)c3)cc(=O)n2c1` the Potency was “inactive”. `O=C(CCS(=O)(=O)c1ccccc1)N(Cc1cccnc1)c1nc2c(F)cccc2s1` was tested, and the Potency was “inactive”. In the case of `CCSc1ncnc2c(C#N)c3n(c12)CCCCC3`, the Potency is reported as “inactive”. For `O=S(=O)(NCCc1nnc2ccc(SCc3ccc(Cl)cc3Cl)nn12)c1ccccc1`, the Potency was “inactive”. In the case of `Cc1cc(OCC(=O)Nc2ncn[nH]2)c(C)c(C)c1Br`, the Potency is reported as “inactive”. With `CCOc1ccc(-n2nc3ccc(NC(=O)c4ccc(OC)c(Cl)c4)cc3n2)cc1` the Potency was “inactive”. `O=C(Nc1ccc(Oc2ccccc2)cc1)C1CCN(S(=O)(=O)c2ccc(Cl)cc2)CC1` was tested, and the Potency was “inactive”. For `Cc1cccc(C2C3=C(CCCC3=O)N=C3c4ccccc4C(=O)C32)c1` (configuration not stated), the Potency was 14.1 µM (active). In the case of `Cc1ccc(C(=O)Cn2cc([N+](=O)[O-])nc2C)cc1`, the Potency is reported as “inactive”. In the case of `O=C(NN=C1CCC(=NNC(=O)c2cccnc2)CC1)c1cccnc1`, the Potency is reported as 39.8 µM (active). In the case of `CC(CCO)Nc1nc2c([nH]1)c(=O)n(C)c(=O)n2C` (configuration not stated), the Potency is reported as “inactive”. In the case of `O=S(=O)(NCCS(=O)(=O)N1CCN(c2ccccc2)CC1)c1ccc(Cl)cc1`, the Potency is reported as “inactive”. `Clc1cccc(N=C2NN=C(c3ccc4c(c3)OCCO4)CS2)c1` was tested, and the Potency was 15.8 µM (active). `Cc1ccc(-c2nc(Cn3c(=O)cc(-c4ccccc4)c4c(C)nn(C)c43)c(C)o2)cc1` was tested, and the Potency was “inactive”.
